Here are results for 15 compounds from the supplement of paper PMC6522484.

± gives the standard deviation of the averaged measurements.

Test [1] concerns DLD1. Description: cell viability (CellTiter-Glo) relative to plate median (fraction of plate median); higher = more viable cells. Particulars: 5 µM; treatment time 24 h; reporter: 7TFP. The method, boiled down:
(§1)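 Colorectal cancer cell lines stably carrying lentiviral TCF/Wnt firefly luciferase reporters (7TFP or TCF4/Wnt) were plated in 384-well plates and, 24 h later, given library compounds at a final 5 µM for 24 h. Firefly luciferase or CellTiterGlo luminescence was read on parallel plates with a Tecan F500 reader. Each well's signal was normalised to the plate median in webcellHTS2 (additive, without log transformation). Values are the mean of two independent replicates.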

In the next test the test system is HCT116. The description is as above. The following applies: 5 µM; treatment time 24 h; reporter: TCF4/Wnt. The method, boiled down:
as §1

In test [2] the test system is SW480. The description is as above. Particulars: 5 µM; treatment time 24 h; reporter: 7TFP. The method, boiled down:
as §1

In test [3] the test system is DLD1. The test can be described thus: TCF/Wnt firefly luciferase reporter signal relative to plate median (fraction of plate median); higher = higher Wnt reporter signal. The following applies: 5 µM; treatment time 24 h; reporter: 7TFP. An outline of the steps:
as §1

For test [4], the system named is SW480. The description is as above. The following applies: 5 µM; treatment time 24 h; reporter: 7TFP. The method, boiled down: as §1

Take `O=c1n(CCCN2CCN(c3cccc(Cl)c3)CC2)nc2ccccn12`: the cell viability was determined as 1.005 ± 0.0071 in the test on DLD1 [1], 0.987 ± 0.12 in the test with HCT116 and 1.01 ± 0.014 in the test with SW480 [2]. Besides, the “TCF/Wnt firefly luciferase reporter signal” value with DLD1 [3] is 1.08 ± 0.28; with SW480 [4], 0.971 ± 0.083.

Regarding `C[C@@H]1CC(=O)O[C@H](C)Cc2cc(O)cc(O)c2C(=O)O[C@H](C)CC(=O)O[C@H](C)Cc2cc(O)cc(O)c2C(=O)O[C@H](C)CC(=O)O1`, the figures for the cell viability with DLD1 [1], in the test on HCT116 and in the test with SW480 [2] were 0.982 ± 0.0014, 0.997 ± 0.047 and 1.01 ± 0.026, respectively. Moreover, the “TCF/Wnt firefly luciferase reporter signal” value in the test with DLD1 [3] was found to be 1.05 ± 0.028; in the test with SW480 [4] it was 0.918 ± 0.042.

With `CCOC(=O)n1ccn(C)c1=S`, the cell viability with DLD1 [1] was 0.985 ± 0.05; in the test on HCT116, 1.12; in the test with SW480 [2], 1.01 ± 0.035. The “TCF/Wnt firefly luciferase reporter signal” value in the test with DLD1 [3] was determined as 0.9725 ± 0.0021; in the test on SW480 [4], 1.04 ± 0.014.

As to `CC1=C(/C=C/C(C)=C/C=C/C(C)=C/C=C/C=C(C)/C=C/C=C(C)/C=C/C2=C(C)CCCC2(C)C)C(C)(C)CCC1` [beta-CAROTENE], the cell viability with DLD1 [1] came out at 0.966 ± 0.0042; in the test with HCT116, 1 ± 0.064; with SW480 [2] it was 0.984 ± 0.0014. Moreover, the “TCF/Wnt firefly luciferase reporter signal” value came to 0.932 ± 0.018 in the test with DLD1 [3] and 0.983 ± 0.052 with SW480 [4].

Turning to `CCn1cc(C(=O)O)c(=O)c2cc(F)c(N3CCNCC3)cc21`, the cell viability with DLD1 [1] came to 0.944 ± 0.061; with HCT116 it was 0.98 ± 0.18; with SW480 [2] it was 0.926 ± 0.0014. Further, the “TCF/Wnt firefly luciferase reporter signal” value in the test on DLD1 [3] was determined as 1.19 ± 0.042; in the test on SW480 [4] it was 1.07 ± 0.071.

As for `O=C(O)c1cccnc1C(=O)O`, the cell viability worked out at 1.07 ± 0.021 in the test on DLD1 [1], 1.095 ± 0.0071 in the test with HCT116 and 1.03 ± 0.014 in the test on SW480 [2]. The “TCF/Wnt firefly luciferase reporter signal” value with DLD1 [3] was 1.04 ± 0.15; in the test with SW480 [4], 1.1 ± 0.085.

Take `CCC/C=C1\OC(=O)C2=C1CCC=C2`: the values for the cell viability in the test on DLD1 [1], in the test with HCT116 and with SW480 [2] were 0.992 ± 0.083, 0.973 ± 0.0028 and 0.9545 ± 0.00071, respectively. Moreover, the results for the “TCF/Wnt firefly luciferase reporter signal” value in the test on DLD1 [3] and with SW480 [4] were 0.948 ± 0.1 and 0.967 ± 0.061, respectively.

For the compound `CN(C)CCOC(=O)C(c1ccccc1)C1(O)CCCC1` (stereo not given), the results for the cell viability in the test on DLD1 [1], in the test with HCT116 and in the test with SW480 [2] were 0.986 ± 0.0014, 1.07 ± 0.099 and 1 ± 0.013, respectively. The “TCF/Wnt firefly luciferase reporter signal” value was 1.12 ± 0.12 in the test with DLD1 [3] and 1.05 ± 0.12 in the test with SW480 [4].

`N[C@@H](Cc1cc(I)c(Oc2ccc(O)c(I)c2)c(I)c1)C(=O)O` [LIOTHYRONINE (L- isomer) SODIUM]: the results for the cell viability in the test on DLD1 [1], in the test with HCT116 and with SW480 [2] were 0.994 ± 0.093, 1.04 ± 0.091 and 1.11 ± 0.064, respectively. In addition, the entries for the “TCF/Wnt firefly luciferase reporter signal” value in the test with DLD1 [3] and in the test with SW480 [4] were 1.14 ± 0.17 and 1.055 ± 0.0071, respectively.

For the compound `O=c1cc(-c2ccc(O)c(O)c2)oc2cc(O[C@@H]3O[C@H](CO)[C@@H](O)[C@H](O)[C@H]3O)cc(O)c12` [Luteolin-7-O-glucoside (102)], the cell viability with DLD1 [1] is 0.908 ± 0.058; in the test with HCT116 it was 0.957 ± 0.041; in the test on SW480 [2], 0.95 ± 0.0028. The “TCF/Wnt firefly luciferase reporter signal” value was 0.861 ± 0.052 in the test on DLD1 [3] and 1.03 ± 0.072 with SW480 [4].

Turning to `CO/N=C(\C(=O)N[C@@H]1C(=O)N2C(C(=O)O)=C(COC(C)=O)CS[C@H]12)c1csc(N)n1`, the figures for the cell viability in the test with DLD1 [1], with HCT116 and in the test on SW480 [2] were 1.03 ± 0.035, 1.07 and 0.969 ± 0.031, respectively. Besides, the “TCF/Wnt firefly luciferase reporter signal” value in the test on DLD1 [3] came out at 1.01 ± 0.11; with SW480 [4], 0.856 ± 0.074.

With `O=C1c2ccccc2C(=O)c2c(O)c(O)cc(O)c21`, the cell viability in the test with DLD1 [1] came out at 1.02 ± 0.052; in the test on HCT116, 0.96 ± 0.14; in the test with SW480 [2] it was 1.09 ± 0.092. Also, the “TCF/Wnt firefly luciferase reporter signal” value came to 1.17 ± 0.028 in the test on DLD1 [3] and 0.873 ± 0.044 with SW480 [4].

Turning to `C[C@H](CCC(=O)O)[C@H]1CC[C@H]2[C@@H]3CC[C@@H]4C[C@H](O)CC[C@]4(C)[C@H]3CC[C@]12C`, the results for the cell viability with DLD1 [1], in the test on HCT116 and in the test with SW480 [2] were 1.11 ± 0.11, 1.17 ± 0.15 and 1.04 ± 0.028, respectively. For the same compound, the results for the “TCF/Wnt firefly luciferase reporter signal” value in the test on DLD1 [3] and in the test with SW480 [4] were 1.21 ± 0.11 and 1.16 ± 0.014, respectively.

Consider `CCOc1ccc2nc3cc(N)ccc3c(N)c2c1`, for which the cell viability came out at 1.02 ± 0.11 in the test with DLD1 [1], 1.02 ± 0.074 in the test on HCT116 and 0.999 ± 0.016 with SW480 [2]. Besides, the “TCF/Wnt firefly luciferase reporter signal” value in the test with DLD1 [3] was 1.1 ± 0.085; in the test on SW480 [4], 0.925 ± 0.013.

As to `CCCCCCCCCCCC1=C(O)C(=O)C=C(O)C1=O`, the results for the cell viability with DLD1 [1], in the test on HCT116 and with SW480 [2] were 1.01 ± 0.06, 1.12 ± 0.071 and 0.9665 ± 0.00071, respectively. The “TCF/Wnt firefly luciferase reporter signal” value was determined as 1.1 ± 0.028 in the test with DLD1 [3] and 1.075 ± 0.0071 in the test on SW480 [4].
